Measured values as given in PubChem BioAssay (NCATS).
Records with an inconclusive call do not appear. Where a call stands in place of a potency, no number is given. Unmarked numbers belong to inactive results. Active and inactive are the calls of the source. Calls come from the whole dose curve; as a rule, active = well fitted curve in the direction sought with a large enough effect; inconclusive = small, poorly fitted or top-dose-only effect, or another doubt; inactive = no such curve, though single readings can be large; an effect the other way counts as inactive or inconclusive.

Assays:
[1] = molecular target: Rap guanine nucleotide exchange factor 3 (Homo sapiens) (UniProt O95398); assay: Confirmatory qHTS for agonist of cAMP-regulated guanine nucleotide exchange factor 3 (EPAC1) (AID 1645881);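 note: EPAC1 catalysed release of BODIPY-GDP from Rap1B seen as fluorescence loss; nearly all actives have a fitted effect of over 75% in size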
[2] = molecular target: Rap guanine nucleotide exchange factor 4 (Homo sapiens) (UniProt Q8WZA2); assay: Confirmatory qHTS for agonist of cAMP-regulated guanine nucleotide exchange factor 4 (EPAC2) (AID 1645884);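 note: nucleotide exchange releases bodipy-GDP from Rap1 and this lowers its fluorescence; nearly all actives have a fitted effect of over 65% in size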
[3] = molecular target: Rap guanine nucleotide exchange factor 4 (Homo sapiens) (UniProt Q8WZA2); assay: Confirmatory qHTS for antagonist of cAMP-regulated guanine nucleotide exchange factor 4 (EPAC2) (AID 1645885); note: nearly all actives have a fitted effect of over 25% in size; note: potency is the fitted concentration of half-maximal effect
[4] = molecular target: Rap guanine nucleotide exchange factor 3 (Homo sapiens) (UniProt O95398); assay: Counterscreen qHTS for antagonist of cAMP-regulated guanine nucleotide exchange factor 3 (EPAC1) (AID 1645888);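 note: fluorescence loss as bound BODIPY-GDP is released from Rap1B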
In short: (§1)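 Rap1B-BODIPY-GDP 250 nM + GDP 50 uM; cpds 7-pt, final 9.74 nM–152 uM (activator mode) or from 7.32 nM upwards (inhibitor mode); RT; FI 480/540 nm at 5 and 30 min, then ± cAMP, reread.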

[5] = molecular target: Rap guanine nucleotide exchange factor 3 (Homo sapiens) (UniProt O95398); assay: Counterscreen qHTS for agonist of cAMP-regulated guanine nucleotide exchange factor 3 (EPAC1) (AID 1645889); note: nearly all actives have a fitted effect of over 40% in size
In short: as §1

Rap guanine nucleotide exchange factor 3 (Homo sapiens), sequence (O95398 whole entry, looked up): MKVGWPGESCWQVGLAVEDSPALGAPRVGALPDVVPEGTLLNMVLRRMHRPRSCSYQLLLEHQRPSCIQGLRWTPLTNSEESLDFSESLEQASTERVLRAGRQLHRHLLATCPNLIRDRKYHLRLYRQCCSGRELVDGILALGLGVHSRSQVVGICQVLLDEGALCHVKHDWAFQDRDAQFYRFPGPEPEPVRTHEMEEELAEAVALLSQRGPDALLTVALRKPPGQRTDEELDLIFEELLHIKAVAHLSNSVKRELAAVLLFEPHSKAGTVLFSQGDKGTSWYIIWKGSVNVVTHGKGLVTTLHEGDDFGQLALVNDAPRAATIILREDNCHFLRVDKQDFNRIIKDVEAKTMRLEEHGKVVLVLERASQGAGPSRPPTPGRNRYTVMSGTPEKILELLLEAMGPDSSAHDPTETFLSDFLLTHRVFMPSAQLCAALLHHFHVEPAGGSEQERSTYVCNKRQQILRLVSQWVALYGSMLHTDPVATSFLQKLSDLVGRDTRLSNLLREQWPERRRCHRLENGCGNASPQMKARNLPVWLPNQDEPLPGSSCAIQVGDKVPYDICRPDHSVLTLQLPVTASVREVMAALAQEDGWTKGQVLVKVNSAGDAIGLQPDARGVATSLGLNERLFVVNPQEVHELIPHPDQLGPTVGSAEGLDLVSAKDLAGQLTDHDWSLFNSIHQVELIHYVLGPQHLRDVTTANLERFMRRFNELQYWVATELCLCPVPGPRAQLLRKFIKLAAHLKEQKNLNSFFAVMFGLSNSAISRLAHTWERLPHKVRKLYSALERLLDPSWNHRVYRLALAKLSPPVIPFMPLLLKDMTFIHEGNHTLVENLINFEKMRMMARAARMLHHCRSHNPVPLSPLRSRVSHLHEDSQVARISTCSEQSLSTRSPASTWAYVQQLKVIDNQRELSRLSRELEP
Rap guanine nucleotide exchange factor 4 (Homo sapiens), sequence (Q8WZA2 whole entry, looked up): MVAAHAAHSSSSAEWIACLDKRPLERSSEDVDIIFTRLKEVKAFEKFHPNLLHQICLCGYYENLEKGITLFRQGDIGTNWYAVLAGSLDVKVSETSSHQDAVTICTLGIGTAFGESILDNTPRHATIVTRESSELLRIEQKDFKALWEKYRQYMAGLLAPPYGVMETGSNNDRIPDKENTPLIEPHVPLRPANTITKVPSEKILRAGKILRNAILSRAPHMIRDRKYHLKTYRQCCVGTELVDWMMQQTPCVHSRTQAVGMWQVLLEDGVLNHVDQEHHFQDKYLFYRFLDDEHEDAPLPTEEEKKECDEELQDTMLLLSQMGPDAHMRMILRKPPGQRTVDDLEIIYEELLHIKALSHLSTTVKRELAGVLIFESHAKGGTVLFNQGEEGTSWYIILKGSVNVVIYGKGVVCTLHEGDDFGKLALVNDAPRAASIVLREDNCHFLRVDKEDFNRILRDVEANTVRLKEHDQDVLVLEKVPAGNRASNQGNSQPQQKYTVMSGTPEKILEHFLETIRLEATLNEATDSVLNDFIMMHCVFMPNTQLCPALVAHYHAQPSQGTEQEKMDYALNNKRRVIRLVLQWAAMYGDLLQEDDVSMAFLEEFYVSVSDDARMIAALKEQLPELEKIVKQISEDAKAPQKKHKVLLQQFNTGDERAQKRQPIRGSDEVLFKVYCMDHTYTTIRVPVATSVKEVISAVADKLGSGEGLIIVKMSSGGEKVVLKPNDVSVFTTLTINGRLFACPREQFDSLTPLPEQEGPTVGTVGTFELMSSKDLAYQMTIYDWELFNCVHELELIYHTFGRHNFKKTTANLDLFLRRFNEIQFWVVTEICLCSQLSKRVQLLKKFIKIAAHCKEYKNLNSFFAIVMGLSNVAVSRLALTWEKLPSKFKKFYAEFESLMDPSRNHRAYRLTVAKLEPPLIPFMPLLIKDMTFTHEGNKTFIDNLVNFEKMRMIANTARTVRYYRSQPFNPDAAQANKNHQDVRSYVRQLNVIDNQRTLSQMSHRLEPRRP

Compound	Potency [1]	Potency [2]	Potency [3]	Potency [4]	Potency [5]	activation [2]	activity change, negative = inhibition [4]	activation [5]	outcome [3]
COc1ccc(OCC(=O)NCc2ccc3c(c2)CCN3C(=O)c2cccc(C)c2)cc1	inactive	inactive	inactive	inactive	inactive	–	–	–	–
COc1cc(/C=C2/SC(=O)NC2=O)ccc1OCc1ccccc1	inactive	inactive	inactive	inactive	inactive	–	–	–	–
Cc1c([N+](=O)[O-])cnc(Sc2ccccc2)c1[N+](=O)[O-]	inactive	inactive	inactive	inactive	inactive	–	–	–	–
Cc1ccc(S(=O)(=O)N2[C@@H](c3ccc(C(C)(C)C)cc3)C(C(=O)O)=CC[C@H]2c2cccs2)cc1	inactive	inactive	inactive	inactive	inactive	–	–	–	–
CCc1ccc2c(c1)NC(=O)C2(C)Cc1ccccc1OC (stereo not given)	inactive	inactive	inactive	inactive	inactive	–	–	–	–
CCOc1cc(/C=C/c2cc(C(=O)O)c3ccccc3n2)ccc1OC	inactive	–	inactive	–	–	-3.6% [at 17.1 µM, percent relative to cAMP agonist control]	8.54% [at 30.8 µM]	6.45% [at 30.8 µM]	–
COc1ccc(O)c(/C=N/NC(=O)c2ccc(N3CCCC3=O)cc2)c1	inactive	inactive	inactive	inactive	inactive	–	–	–	–
CCOC(=O)COc1ccc(/C=C(\C#N)c2nc3ccc(C)cc3[nH]2)cc1OC	inactive	inactive	inactive	inactive	inactive	–	–	–	–
O=C(NCc1ccccc1)c1ccc2c(=O)[nH]c3c(C(=O)NCC4CCCO4)sc(=S)n3c2c1 (stereo not given)	inactive	inactive	inactive	inactive	inactive	–	–	–	–
N#Cc1c(-c2ccccc2)c(C#N)c2nc3ccccc3n2c1N	inactive	inactive	84.9 µM (active)	inactive	inactive	–	–	–	–
CCOC(=O)Cc1nn(Cc2ccc(Cl)cc2)c(=O)c2ccccc12	inactive	inactive	inactive	inactive	inactive	–	–	–	–
CC(C)(C)c1ccc(OCc2ccc(C(=O)N/N=C/c3ccc(O)c(O)c3)cc2)cc1	inactive	–	inactive	–	–	-9.36% [at 17.1 µM, percent relative to cAMP agonist control]	-20.9% [at 30.8 µM]	10.5% [at 30.8 µM]	–
CCOC(=O)C1=C(N)Oc2cc(O)ccc2C1c1ccccc1 (stereo not given)	inactive	–	inactive	–	–	-4.25% [at 17.1 µM, percent relative to cAMP agonist control]	-7.53% [at 30.8 µM]	10.8% [at 30.8 µM]	–
COc1cccc(OCc2nc3ccccc3n2Cc2ccccc2)c1	inactive	inactive	inactive	inactive	inactive	–	–	–	–
O=C(O)C/C(=C\c1cc(Cl)c2c(c1)OCO2)c1nc2ccccc2s1	inactive	–	inactive	–	–	-1.81% [at 17.1 µM, percent relative to cAMP agonist control]	-1% [at 30.8 µM]	-1.83% [at 30.8 µM]	–
O=C(O)c1ccccc1NC(c1ccccc1)c1ccc(Cl)cc1 (stereo not given)	inactive	inactive	inactive	inactive	inactive	–	–	–	–
CC1(C)[C@@H](O)CC[C@]2(C)C3C(O)C=C4[C@H]5C[C@@](C)(CO)CC[C@]5(C)CC[C@]4(C)[C@]3(C)CC[C@@H]12 (stereo not given in full)	inactive	–	inactive	–	–	-6.54% [at 17.1 µM, percent relative to cAMP agonist control]	-3.14% [at 30.8 µM]	-1.49% [at 30.8 µM]	–
CC(=O)Nc1ccc(NC(=O)CNC(=O)COc2ccccc2)cc1	inactive	–	inactive	–	–	14.1% [at 17.1 µM, percent relative to cAMP agonist control]	1.2% [at 30.8 µM]	-0.338% [at 30.8 µM]	–
COc1cc(OC)cc(-c2cc3ccc(OC)cc3cn2)c1	inactive	inactive	30.1 µM (active)	inactive	inactive	–	–	–	–
CC(Oc1ccc(Cl)cc1Cl)C(=O)NC1=NN(c2ccccc2)C(=O)C1 (stereo not given)	inactive	inactive	inactive	inactive	inactive	–	–	–	–
O=C(Nc1cc(C(F)(F)F)ccc1Cl)c1nc2ccccc2nc1N1CCCCC1	inactive	inactive	–	inactive	inactive	–	–	–	inactive [at 12.7 µM]
CC(C)N1CCc2c(sc(NC(=O)c3ccc(S(=O)(=O)N4CCc5ccccc54)cc3)c2C(N)=O)C1	inactive	inactive	inactive	inactive	inactive	–	–	–	–
CNc1ccc(/C=C/C(=O)c2ccc(C)cc2)cc1[N+](=O)[O-]	inactive	–	inactive	–	–	-1.81% [at 17.1 µM, percent relative to cAMP agonist control]	16.3% [at 30.8 µM]	21% [at 30.8 µM]	–

Compound	Potency [1]	Potency [2]	Potency [3]	Potency [4]	Potency [5]	activation [2]	activity change, negative = inhibition [4]	activation [5]	outcome [3]
O=C(Nc1ccc(N2CCC(N3CCCCC3)CC2)c(C(=O)O)c1)c1ccc(Br)cc1	inactive	inactive	–	inactive	inactive	–	–	–	inactive; activator; fitted 1.6944 uM [at 12.7 µM]
Cc1ccc(C)c(N2CCN(C(=O)c3cccn4c(=O)c5ccccc5nc34)CC2)c1	inactive	inactive	inactive	inactive	inactive	–	–	–	–
CCCCC(CC)C(=O)Nc1ccc(Nc2ccccc2)cc1 (stereo not given)	inactive	inactive	inactive	inactive	inactive	–	–	–	–
N#C/C(=C/c1ccc(-c2ccc(S(N)(=O)=O)cc2)o1)c1nc2ccccc2s1	inactive	–	inactive	–	–	-24.7% [at 17.1 µM, percent relative to cAMP agonist control]	5.29% [at 30.8 µM]	-62% [at 30.8 µM]	–
O=C(NCCc1c[nH]c2ccccc12)C(=O)Nc1cc2c3c(c1)CC(=O)N3CCC2	inactive	inactive	inactive	inactive	inactive	–	–	–	–
Cc1cccc(Cn2c(=O)oc3ccc(C)cc32)c1	inactive	–	inactive	–	–	1.77% [at 17.1 µM, percent relative to cAMP agonist control]	0.42% [at 30.8 µM]	19.6% [at 30.8 µM]	–
NS(=O)(=O)c1ccc(NC(=O)c2cccc(N3C(=O)c4ccccc4C3=O)c2)cc1	inactive	–	inactive	–	–	3.4% [at 17.1 µM, percent relative to cAMP agonist control]	2.18% [at 30.8 µM]	23.3% [at 30.8 µM]	–
CC1(C(=O)NS(=O)(=O)c2ccc(Cl)cc2)CCN1C(=O)C1(c2ccccc2)CCCC1 (stereo not given)	inactive	inactive	inactive	inactive	inactive	–	–	–	–
Cc1ccc(/C=C/C(=O)Nc2nnc(SCc3ccc(C#N)cc3)s2)o1	inactive	inactive	inactive	inactive	inactive	–	–	–	–
CC(Oc1ccc(Cl)cc1)C(=O)Nc1sccc1C(N)=O (stereo not given)	inactive	–	inactive	–	–	0.0366% [at 17.1 µM, percent relative to cAMP agonist control]	-14.6% [at 30.8 µM]	24.1% [at 30.8 µM]	–
COc1ccc(N=C2SC(C(=O)Nc3ccc(C(=O)O)cc3)CC(=O)N2Cc2cccs2)cc1 (stereo not given)	inactive	–	inactive	–	–	-0.227% [at 17.1 µM, percent relative to cAMP agonist control]	-2.18% [at 30.8 µM]	7.24% [at 30.8 µM]	–
Cc1nnc2ccc(-c3ccc(NC(=O)Cc4cccs4)cc3)nn12	inactive	–	inactive	–	–	-1.11% [at 17.1 µM, percent relative to cAMP agonist control]	-8.86% [at 30.8 µM]	9.02% [at 30.8 µM]	–
O=C(Cc1ccc(Cl)cc1)N/N=C/c1ccc(O)c(O)c1	inactive	inactive	inactive	inactive	inactive	–	–	–	–
CCc1ccc(N(C(=O)c2csnn2)C(C(=O)NCc2ccccc2)c2ccco2)cc1 (stereo not given)	inactive	inactive	16.9 µM (active)	inactive	inactive	–	–	–	–
O=c1[nH]c(C2CCN(S(=O)(=O)c3ccccc3F)CC2)nc2c1nnn2Cc1ccc(F)cc1	inactive	inactive	inactive	inactive	inactive	–	–	–	–
Cc1ccc(SCC(=O)OCC(=O)N(C)CC(=O)Nc2ccc(F)cc2)cc1C	inactive	–	inactive	–	–	5.96% [at 17.1 µM, percent relative to cAMP agonist control]	-28.7% [at 30.8 µM]	26.8% [at 30.8 µM]	–
CCCCNC(=O)CN1CCN(c2ncc(NC(=O)c3ccc(Cl)cc3)cc2C(=O)O)CC1	inactive	inactive	inactive	inactive	inactive	–	–	–	–
CCC(=C(c1ccc(OC)cc1)c1ccc(OC)cc1)c1cn(CC(O)CN2CCN(C)CC2)c2ccccc12 (stereo not given)	inactive	–	inactive	–	–	8.96% [at 17.1 µM, percent relative to cAMP agonist control]	-21.5% [at 30.8 µM]	25.5% [at 30.8 µM]	–
CCCc1nc(SC2CCCC2)c2c(=O)n(C)c(=O)n(C)c2n1	inactive	inactive	inactive	inactive	inactive	–	–	–	–
C/C(CC(=O)N1CCCC1)=N\NC(=O)c1cc2ccccc2cc1O	inactive	inactive	inactive	inactive	inactive	–	–	–	–
CCN(CC)C(=O)c1ccc2c(c1)N(Cc1ccc(C(F)(F)F)cc1)C(=O)c1ccccc1S2	inactive	inactive	–	inactive	inactive	–	–	–	inactive [at 12.7 µM]
COCC(=O)Oc1c(Sc2ccccc2[N+](=O)[O-])c(C)nn1C(C)(C)C	inactive	inactive	inactive	inactive	inactive	–	–	–	–
